Assay results: the supplement of paper PMC12282887
± gives the standard deviation of the averaged measurements.

Tested on: E. coli BW25113 marRABp lux reporter
Test: promoter activity interaction Z-score (Lux/OD deviation from empty-vector control); higher = stronger promoter induction by the compound
Method: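 E. coli BW25113 (wild type or ΔmarA/ΔsoxS/Δrob) carrying pTU175 luxCDABE promoter reporters was grown in LB in 384-well plates at 37°C with each of 94 compounds at 4 two-fold concentrations, in biological duplicates. Luminescence and OD600 were read every 30 min for 12 h and integrated as AUC over 8 h (0-8 h WT, 1-9 h mutants). Lux AUC was divided by OD AUC; the interaction score is the residual of a Huber robust fit of each promoter against the empty-vector control, then Z-transformed per promoter.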

SMILES	promoter activity interaction Z-score (1 µg/ml, genetic background: wild type)	promoter activity interaction Z-score (1 µg/ml, genetic background: ΔmarA)	promoter activity interaction Z-score (1 µg/ml, genetic background: Δrob)	promoter activity interaction Z-score (1 µg/ml, genetic background: ΔsoxS)	promoter activity interaction Z-score (1.9 µg/ml, genetic background: wild type)	promoter activity interaction Z-score (1.9 µg/ml, genetic background: ΔmarA)	promoter activity interaction Z-score (1.9 µg/ml, genetic background: Δrob)	promoter activity interaction Z-score (1.9 µg/ml, genetic background: ΔsoxS)	promoter activity interaction Z-score (3.8 µg/ml, genetic background: wild type)	promoter activity interaction Z-score (3.8 µg/ml, genetic background: ΔmarA)	promoter activity interaction Z-score (3.8 µg/ml, genetic background: Δrob)	promoter activity interaction Z-score (3.8 µg/ml, genetic background: ΔsoxS)	promoter activity interaction Z-score (7.7 µg/ml, genetic background: wild type)	promoter activity interaction Z-score (7.7 µg/ml, genetic background: ΔmarA)	promoter activity interaction Z-score (7.7 µg/ml, genetic background: Δrob)	promoter activity interaction Z-score (7.7 µg/ml, genetic background: ΔsoxS)	promoter activity interaction Z-score (13.7 µg/ml, genetic background: wild type)	promoter activity interaction Z-score (13.7 µg/ml, genetic background: ΔmarA)	promoter activity interaction Z-score (13.7 µg/ml, genetic background: Δrob)	promoter activity interaction Z-score (13.7 µg/ml, genetic background: ΔsoxS)	promoter activity interaction Z-score (27.5 µg/ml, genetic background: wild type)	promoter activity interaction Z-score (27.5 µg/ml, genetic background: ΔmarA)	promoter activity interaction Z-score (27.5 µg/ml, genetic background: Δrob)	promoter activity interaction Z-score (27.5 µg/ml, genetic background: ΔsoxS)	promoter activity interaction Z-score (54.9 µg/ml, genetic background: wild type)	promoter activity interaction Z-score (54.9 µg/ml, genetic background: ΔmarA)	promoter activity interaction Z-score (54.9 µg/ml, genetic background: Δrob)	promoter activity interaction Z-score (54.9 µg/ml, genetic background: ΔsoxS)	promoter activity interaction Z-score (109.8 µg/ml, genetic background: wild type)	promoter activity interaction Z-score (109.8 µg/ml, genetic background: ΔmarA)	promoter activity interaction Z-score (109.8 µg/ml, genetic background: Δrob)	promoter activity interaction Z-score (109.8 µg/ml, genetic background: ΔsoxS)
NC1CONC1=O (configuration not stated) [Cycloserine D]	-0.0783 ± 0.12	-0.137 ± 0.057	-0.172 ± 0.25	-0.158 ± 0.078	-0.121 ± 0.15	0.00534 ± 0.14	-0.0886 ± 0.21	0.0634 ± 0.045	-0.109 ± 0.06	-0.119 ± 0.032	-0.11 ± 0.062	-0.153 ± 0.013	-0.273 ± 0.016	-0.299 ± 0.099	0.163 ± 0.27	-0.0525 ± 0.2																
CNC[C@H](O)c1ccc(O)c(O)c1 [Adrenalin]																	0.121 ± 0.2	-0.289 ± 0.22	-0.0038 ± 0.073	-0.111 ± 0.21	0.38 ± 0.26	0.173 ± 0.6	0.209 ± 0.28	0.0712 ± 0.22	-0.365 ± 0.31	-0.424 ± 0.13	-0.339 ± 0.43	-0.285 ± 0.12	-0.142 ± 0.4	-0.43 ± 0.15	0.0375 ± 0.16	0.218 ± 0.26
